# Test results taken from PubChem BioAssay.
# “And” between values parts separate entries of the source, which are not always exact repeats. Identical values can stand only once. The source made the active and inactive calls. Unless noted, no stated cut-off is given here; in the data, active means parasite load remaining mostly below about 12% (no sharp cut-off); inactive means mostly above about 10%.
# How the values were obtained:
# [1] = Wnt pathway potentiators raising nuclear beta-catenin – imaging, WNT3A-conditioned medium, mouse C2C12, NPC library, primary screen (AID 1117326; in the data active means nuclear beta-catenin stimulation mostly above about 4.2%, no sharp cut-off; inactive means mostly below about 10%); conditions: stronger effect = higher value
# [2] = stimulators of insulin release from INS-1E, primary screen, cell-based, 5 mM glucose, NPC library (AID 1117329;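 active means compound raises insulin release from rat beta cells at 5 mM glucose, no numeric limit stated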); conditions: rat INS-1E insulin secretion, at 10 µM, stronger effect = higher value
# [3] = growth inhibition of GSK3B-pretreated HCT116 cells – cell-based, CellTiter-Glo, 0.2 to 20 µM (AID 1117336;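 active means compounds lowering colon cancer cell viability after pretreatment blocking the GSK3B kinase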); conditions: HCT116 viability after GSK3B inhibitor, at 20 µM, stronger effect = higher value
# [4] = inhibition of endothelial tube formation, primary screen, imaging, VEGF stimulated, CD31 staining, tube area, NPC library (AID 1117340;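 active means compound that reduces growth-factor-driven endothelial tube area in a mixed cell culture, no cutoff stated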); conditions: VEGF-stimulated ADSC/ECFC co-culture, at 10 µM, stronger effect = higher value
# [5] = GLP1 release stimulators, primary, NCI-H716, NPC library (AID 1117341;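 active means compound raises GLP1 secretion from the human gut endocrine cells, with no numeric limit stated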); conditions: NCI-H716 cells, at 10 µM, stronger effect = higher value
# [6] = HCT116 colon cancer cell growth inhibition, primary screen, CellTiter-Glo luminescence, NPC library (AID 1117342;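 active means compounds that lower survival of HCT116 colon cancer cells in the luminescence readout, no numeric limit stated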); conditions: at 20 µM (top of the series)
# [7] = reduced SW480 viability measured with CellTiter-Glo, NPC library, primary (AID 1117343;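 active means compounds that lower viability of the colon cancer cells in the luminescence readout, with no numeric limit stated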); conditions: CellTiter-Glo luminescence; at 20 µM (top of the series) unless noted
# [8] = NPC library primary testing for decreased DLD-1 cell viability via CellTiter-Glo (AID 1117346;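 active means compounds that lower survival of DLD-1 colon cancer cells in the luminescence readout, no cutoff given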); conditions: DLD-1 viability, CellTiter-Glo luminescence; at 20 µM (top of the series)
# [9] = EMT-state selective cytotoxicity in co-culture – imaging, PC-3E GFP, TEM4-18 mCherry, primary screen (AID 1345086;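 active means compounds killing one labelled cell type while sparing the other, by normalised counts and ratio limits, not self-fluorescent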;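 on all read-outs here: cells exposed to compound for 72 h before imaging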;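 on red/green cell ratio (normalised): normalised mesenchymal count divided by normalised epithelial count so high means epithelial killing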); conditions: PC-3E GFP / TEM4-18 mCherry co-culture, imaging cell counts, at 1 µM; for red/green cell ratio (normalised): actives lie on both sides, counts scaled to control wells, 1 = unselective
# [10] = viability loss with induced miR-34 in A549 – imaging, A549 dox-inducible miR-34, nuclei and caspase counts, primary screen (AID 1347080;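 active means compounds whose cell count with miR-34 switched on is under 0.7 times the count with it off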); conditions: A549 miR-34 inducible, Hoechst nuclei count, 48 h
# [11] = target: NAD(+) hydrolase SARM1 (Homo sapiens) (UniProt Q6SZW1); test: blocking NAD cleavage by SARM1 SAM-TIR – cell lysate, NAD-Glo luminescence (AID 1508614;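 active means compound whose remaining NAD level is above about 45 nM, limit read from the data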); conditions: SAM-TIR HEK293T lysate NADase, at 1 µM, stronger effect = higher value
# Sequence of NAD(+) hydrolase SARM1 (Homo sapiens) (Q6SZW1 whole entry, looked up): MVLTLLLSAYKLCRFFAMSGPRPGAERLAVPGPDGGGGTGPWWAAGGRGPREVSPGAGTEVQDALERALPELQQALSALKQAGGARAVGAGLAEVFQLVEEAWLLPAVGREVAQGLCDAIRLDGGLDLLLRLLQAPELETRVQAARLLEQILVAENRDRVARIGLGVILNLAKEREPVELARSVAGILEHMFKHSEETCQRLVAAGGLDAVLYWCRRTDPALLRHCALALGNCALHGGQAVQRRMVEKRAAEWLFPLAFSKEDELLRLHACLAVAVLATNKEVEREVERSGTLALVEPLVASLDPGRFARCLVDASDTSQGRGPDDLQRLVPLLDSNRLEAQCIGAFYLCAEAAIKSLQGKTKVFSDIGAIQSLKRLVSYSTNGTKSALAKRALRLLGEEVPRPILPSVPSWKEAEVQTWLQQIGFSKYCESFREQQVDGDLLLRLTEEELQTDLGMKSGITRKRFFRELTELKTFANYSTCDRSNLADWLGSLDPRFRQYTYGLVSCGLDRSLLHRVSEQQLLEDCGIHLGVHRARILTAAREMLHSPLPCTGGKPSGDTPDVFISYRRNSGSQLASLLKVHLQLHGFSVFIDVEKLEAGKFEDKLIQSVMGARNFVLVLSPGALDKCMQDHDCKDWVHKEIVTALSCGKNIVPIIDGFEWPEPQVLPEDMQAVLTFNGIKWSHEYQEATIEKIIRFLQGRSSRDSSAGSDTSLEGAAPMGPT
# [12] = P. berghei load reduction in hepatocytes – cell-based, HepG2, luciferase luminescence, HepG2 viability, primary screen (AID 624349);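 further: 100% = mean of DMSO negative control wells on the same plate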; conditions: P. berghei liver stage in HepG2, luciferase luminescence, concentration not given here; parasite load remaining: stronger effect = lower value; viability: measured here: HepG2 viability without parasites
# [13] = MELAS cybrid and Rieske KO viability enhancers – cell-based, MELAS cybrids, Rieske KO mouse fibroblasts, CellTiter-Glo, primary screen (AID 1508586;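 active means mean z-score across replicates of 1.96 or higher in either the MELAS or the Rieske mutant cell line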;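 further: z relative to plate mean and SD of compound and empty wells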); conditions: low glucose
# [14] = galactose survival enhancers in mitochondrial complex I cybrids – cell-based, galactose medium, ATP luminescence, primary screen (AID 1645843;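 active means z-score of at least 1.8 in each of two replicates, scored against plate mean and spread of sample wells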;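 further: positive z means more ATP and so rescue of galactose-driven cybrid death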); conditions: complex I mutant cybrid cells, 72 h, stronger effect = higher value
# [15] = measured here: epithelial PC-3E GFP cell survival
# [16] = measured here: mesenchymal TEM4-18 mCherry cell survival
# [17] = stronger effect = lower value, cell number ratio, induced over uninduced
# [18] = measured here: relative caspase fold change +Dox/-Dox
# [19] = measured here: total cells with miR-34 induction, stronger effect = lower value
# [20] = measured here: total cells without miR-34 induction
# [21] = MELAS cybrid survival, CellTiter-Glo 48 h, stronger effect = higher value
# [22] = Rieske KO mouse fibroblast survival, CellTiter-Glo 72 h
compound,measurement,setting,value
Cc1cc2nc3ccc(=[N+](C)C)cc-3sc2cc1N,nuclear beta-catenin stimulation,[1]; at 10 µM,21.6% (inactive)
same,nuclear beta-catenin stimulation,"[1]; stimulation, at 2 µM",1%
same,insulin secretion stimulation,[2],-0.6% (inactive)
same,viability decrease,[3],90.5% (active)
same,tube area decrease,[4],108% (active)
same,GLP1 secretion stimulation,[5],-3.7% (inactive)
same,inhibition of viability,[6],82.7% (active)
same,viability decrease (inhibition),[7],85% (active)
same,viability decrease (inhibition),[8],38.4% (inactive)
same,red/green cell ratio (normalised),[9],1.59 (inactive)
same,normalised cell number,[9]; [15],0.17
same,normalised cell number,[9]; [16],0.28
same,fold change,[10]; [17],1.11 (inactive)
same,fold change,[10]; [18],1.04
same,cell count,[10]; [19],2760
same,cell count,[10]; [20],2500
same,remaining NAD,[11],10 nM (inactive)
O=C(O)CN(CC(=O)O)Cc1cc2c(-c3ccccc3C(=O)O)c3cc(CN(CC(=O)O)CC(=O)O)c(=O)cc-3oc2cc1O,parasite load remaining,[12],107% (inactive)
same,viability,[12],73.2%
same,nuclear beta-catenin stimulation,[1]; at 10 µM,-1.1% (inactive)
same,nuclear beta-catenin stimulation,"[1]; stimulation, at 2 µM",-0.6%
same,insulin secretion stimulation,[2],-0.4% (inactive)
same,viability decrease,[3],38.8% (inactive)
same,tube area decrease,[4],19.9% (inactive)
same,GLP1 secretion stimulation,[5],0.8% (inactive)
same,inhibition of viability,[6],22.3% (inactive)
same,viability decrease (inhibition),[7],25.8% (inactive)
same,viability decrease (inhibition),[8],14.8% (inactive)
same,red/green cell ratio (normalised),[9],0.97 (inactive)
same,normalised cell number,[9]; [15],1.53
same,normalised cell number,[9]; [16],1.49
CC(C)=CCC/C(C)=C/CO,parasite load remaining,[12],123% (inactive)
same,viability,[12],71.1%
same,nuclear beta-catenin stimulation,[1]; at 10 µM,-0.1% (inactive)
same,nuclear beta-catenin stimulation,"[1]; stimulation, at 2 µM",3%
same,insulin secretion stimulation,[2],0.7% (inactive)
same,viability decrease,[3],-10.3% (inactive)
same,tube area decrease,[4],12.4% (inactive)
same,GLP1 secretion stimulation,[5],-1.8% (inactive)
same,inhibition of viability,[6],1.77% (inactive)
same,viability decrease (inhibition),[7],-1.7% (inactive)
same,viability decrease (inhibition),[8],-8.2% (inactive)
same,red/green cell ratio (normalised),[9],0.92 (inactive)
same,normalised cell number,[9]; [15],1.13
same,normalised cell number,[9]; [16],1.03
CC(=O)OCC(=O)[C@@]1(O)CCC2C3CCC4=CC(=O)CC[C@]4(C)C3[C@@H](O)C[C@@]21C (stereo not given in full),parasite load remaining,[12],123% (inactive) and 70.8% (inactive)
same,viability,[12],73.9% and 90.3%
same,nuclear beta-catenin stimulation,[1]; at 10 µM,-1.1% (inactive)
same,nuclear beta-catenin stimulation,"[1]; stimulation, at 2 µM",-0.8%
same,insulin secretion stimulation,[2],-1.3% (inactive)
same,viability decrease,[3],-8% (inactive)
same,tube area decrease,[4],1.6% (inactive)
same,GLP1 secretion stimulation,[5],-3.9% (inactive)
same,inhibition of viability,[6],-1.6% (inactive)
same,viability decrease (inhibition),[7],-3% (inactive)
same,viability decrease (inhibition),[8],-12.5% (inactive)
same,red/green cell ratio (normalised),[9],1.16 (inactive)
same,normalised cell number,[9]; [15],1.24
same,normalised cell number,[9]; [16],1.44
same,fold change,[10]; [17],0.742 (inactive)
same,fold change,[10]; [18],1.6
same,cell count,[10]; [19],6930
same,cell count,[10]; [20],9340
Cc1c(F)c(N2CCNC(C)C2)cc2c1c(=O)c(C(=O)O)cn2C1CC1 (stereo not given),nuclear beta-catenin stimulation,[1]; at 10 µM,0.7% (inactive)
same,nuclear beta-catenin stimulation,"[1]; stimulation, at 2 µM",-0.2%
same,insulin secretion stimulation,[2],1.15% (inactive)
same,viability decrease,[3],57.3% (active)
same,tube area decrease,[4],-1% (inactive)
same,GLP1 secretion stimulation,[5],-0.4% (inactive)
same,inhibition of viability,[6],39.5% (inactive)
same,viability decrease (inhibition),[7],0% (inactive)
same,viability decrease (inhibition),[8],-10.1% (inactive)
same,red/green cell ratio (normalised),[9],1 (inactive)
same,normalised cell number,[9]; [15],1.13
same,normalised cell number,[9]; [16],1.12
same,z-score,[13]; [21],0.28 (inactive)
same,z-score,[13]; [22],-0.0779
CC(O)(P(=O)(O)O)P(=O)(O)O,parasite load remaining,[12],84.2% (inactive) and 72.4% (inactive) and 27.7% (inactive)
same,viability,[12],97.4% and 110% and 90%
same,nuclear beta-catenin stimulation,[1]; at 10 µM,3.1% (inactive)
same,nuclear beta-catenin stimulation,"[1]; stimulation, at 2 µM",1.7%
same,insulin secretion stimulation,[2],0.9% (inactive)
same,viability decrease,[3],12.5% (inactive)
same,tube area decrease,[4],8.2% (inactive)
same,GLP1 secretion stimulation,[5],1.6% (inactive)
same,inhibition of viability,[6],9.4% (inactive)
same,viability decrease (inhibition),[7],2.7% (inactive)
same,viability decrease (inhibition),[8],9.1% (inactive)
same,red/green cell ratio (normalised),[9],0.95 (inactive)
same,normalised cell number,[9]; [15],1.05
same,normalised cell number,[9]; [16],1
same,z-score,[13]; [21],-0.62 (inactive) and 0.631 (inactive)
same,z-score,[13]; [22],-0.885 and -0.197
same,remaining NAD,[11],10 nM (inactive)
same,z-score,[14],-2.15 (inactive) and 0.43 (inactive)
